# According to PubChem BioAssay (NCI):
# The panel holds about 83,000 compounds, 20% with a hit somewhere; the sample as a whole holds those more often.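 Compound tested at a single concentration for 48 hours in 96-well plates; a percent growth value below 10 was scored as active.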 Unmarked numbers belong to inactive results. Activity calls are given as the source filed them.
# How the values were obtained:
# Test in all cases: NCI-60 one-dose screen, 48 h (100 = growth as untreated, 0 = no growth, -100 = all killed)
# Details in all cases: 10 µM
# SK-MEL-2 melanoma = test system: SK-MEL-2 melanoma
# EKVX NSCLC = test system: EKVX NSCLC
# SN12C renal = test system: SN12C renal
# UO-31 renal = test system: UO-31 renal
# TK-10 renal = test system: TK-10 renal
# ACHN renal = test system: ACHN renal
# A498 renal = test system: A498 renal
# CCRF-CEM leukemia = test system: CCRF-CEM leukemia
# MOLT-4 leukemia = test system: MOLT-4 leukemia
SMILES,growth (SK-MEL-2 melanoma),growth (EKVX NSCLC),growth (SN12C renal),growth (UO-31 renal),growth (TK-10 renal),growth (ACHN renal),growth (A498 renal),growth (CCRF-CEM leukemia),growth (MOLT-4 leukemia)
CCOC(=O)c1cc(C(=O)c2cc(OC)c(OC)c(OC)c2)n2nc(C)ccc12,27.7%,88.3%,60.1%,39.9%,78%,49.4%,23.4%,17.1%,18.4%
CN(C)CCCOc1ccc(NC2=C(Cl)C(=O)C(Nc3ccc(OCCCN(C)C)cc3)=C(Cl)C2=O)cc1,-40.2% (active),-89% (active),-91.6% (active),-99% (active),-98.7% (active),-94.1% (active),-49% (active),-31.2% (active),-23.4% (active)
C=CCSC(CC)(CC)C(=O)NC,109%,104%,101%,94.4%,102%,107%,104%,101%,93%
CC(CN(C)C)Oc1ccccc1NC1=C(Cl)C(=O)C(Nc2ccccc2OC(C)CN(C)C)=C(Cl)C1=O (configuration not stated),-61.2% (active),-71.7% (active),-96% (active),-99.9% (active),-97.8% (active),-98.4% (active),26.4%,-1.98% (active),-30.8% (active)
COC1OC(COS(=O)OC)C(O)C(O)C1OS(=O)OC (configuration not stated),112%,103%,106%,88.8%,88.6%,106%,116%,101%,92.1%
CCOC(=O)C(C)(c1ccccc1)c1ccccc1,114%,102%,102%,94%,102%,112%,105%,103%,109%
NNC(=O)Oc1c(Cl)cc(Cl)cc1[N+](=O)[O-],103%,105%,111%,87.4%,94.1%,106%,118%,100%,97.6%
O=C(Nc1ccc2c(O)cc(S(=O)(=O)O)cc2c1)c1ccc([N+](=O)[O-])cc1,102%,93.7%,98.8%,91.4%,102%,107%,97.9%,88.5%,63.7%
S=C(NCc1ccccc1)NCc1ccccc1,97.9%,102%,96.3%,87.1%,83.2%,105%,80%,95.9%,–
Cc1ccc(Cl)cc1NC(=O)CCl,86.9%,119%,84%,91.3%,96%,104%,105%,28.4%,–
CCOC(=O)c1cc(C(=O)c2cc(OC)cc(OC)c2)n2ncc3ccccc3c12,15.4%,61.5%,39.9%,19%,-8.97% (active),2.48% (active),16.5%,23.5%,29%
CCN(CC)CCOc1cccc2c1C(=O)c1cccc(OCCN(CC)CC)c1C2=O,32.1%,53.6%,27.5%,41%,47.4%,17.7%,63%,22.3%,–
CCOC(=O)/C(=C(\C)N)C1CC(=O)NC1=O (configuration not stated),123%,102%,96.5%,87.9%,118%,94%,107%,96.2%,104%
O=C(CCl)Nc1ccc(Cc2ccc(NC(=O)CCl)cc2)cc1,-20.6% (active),-3.32% (active),31.6%,54.5%,83.6%,-20.1% (active),111%,0.0611% (active),-4.84% (active)
C/C=C/C1=CN2C(=O)c3cc(OC4OC(C)C(NC)C(C)(O)C4O)c(C)c(O)c3N=C[C@@H]2C1 (some centres not stated),17.9%,-3.19% (active),1.37% (active),-44.5% (active),16.2%,3.15% (active),-83.1% (active),1.22% (active),2.33% (active)
Cc1c(Cl)cccc1NC(=O)CN1CCOCC1,93.5%,102%,99.9%,83.8%,84.4%,109%,101%,97.2%,82.3%
COc1cc(-c2nn(-c3ccc(NC(=O)NCCNS(=O)(=O)c4ccc(F)cc4)cc3)cc2-c2ccncc2)ccc1Cl,8.8% (active),33%,39.9%,31.5%,28.1%,23.7%,-19.1% (active),9.28% (active),–
COc1cc(C(=O)n2nc(-c3cc(OC)c(OC)c(OC)c3)nc2N)cc(OC)c1OC,91.2%,90.6%,109%,83.2%,98.1%,95.8%,77.6%,96.7%,81.5%
O=C(Nc1ccc(F)cc1)c1cc2ccccc2cc1O,84.7%,87.2%,79.1%,63.9%,141%,80.8%,69.2%,71.6%,46.9%
CN1CCN(CCC(=O)Nc2cccc(-n3cc(-c4ccncc4)c(-c4ccc(Cl)c(O)c4)n3)c2)CC1,34.5%,74.1%,61.8%,46.9%,103%,45.5%,34.5%,24.9%,25.6%
CC(=O)Oc1cc(OC(C)=O)c2ccccc2c1OC(C)=O,90.5%,97.5%,87.4%,62.6%,150%,84.9%,95.2%,76.7%,69.5%
CN(C)CCOc1ccccc1NC1=C(Cl)C(=O)C(Nc2ccccc2OCCN(C)C)=C(Cl)C1=O,82.9%,16%,-69.9% (active),38.4%,85.4%,-84.1% (active),107%,4.28% (active),-32.4% (active)
COc1ccc(-c2nnc(SCC(=O)Nc3ccc(C(=O)/C=C/c4ccccc4)cc3)n2-c2ccccc2)cc1OC,100%,120%,84.9%,69.2%,93.1%,98.9%,82.5%,93.6%,59.7%
O=C(CSc1nnc(-c2ccc(Cl)cc2)o1)Nc1ccc(C(=O)/C=C/c2ccc(Cl)cc2)cc1,101%,129%,95.9%,69.4%,118%,114%,94.7%,–,–
Nc1nccc(OCCO)n1,99.5%,97.8%,107%,91%,90%,108%,114%,113%,99.9%
CN(C)CCCOc1cccc(NC2=C(Cl)C(=O)C(Nc3cccc(OCCCN(C)C)c3)=C(Cl)C2=O)c1,-65.6% (active),-95.8% (active),-69.2% (active),-92.7% (active),-99.3% (active),-98.3% (active),44.5%,-37.6% (active),-37.1% (active)
CN(C)c1ncnc2c1nnn2C1OC(CO)C(O)C1O (configuration not stated),-17.2% (active),39.9%,18.7%,8.73% (active),-2.87% (active),5.56% (active),22.3%,8.83% (active),8.29% (active)
CC(C)(C)OC(=O)N1CCc2c(sc3ncnc(N/N=C/c4cccc(Br)c4)c23)C1,76.1%,26.3%,50.9%,21%,56.3%,33.9%,72.7%,–,–
COC(=O)C1(O)NC(=C(C#N)C#N)C(C#N)=C1C(=O)c1ccc(OC)c(OC)c1 (configuration not stated),104%,113%,96.7%,86.7%,122%,108%,93.6%,92.1%,92.1%
COc1cc(-c2nn(-c3cccc(NC(=O)CCNc4ccc(N5CCOCC5)cc4)c3)cc2-c2ccncc2)ccc1Cl,10.3%,39.4%,27.6%,27.3%,24.7%,15.8%,18.3%,10.9%,3.1% (active)
